In all, about 2,300 compounds went through this assay and about 550 (24%) were called active. These entries were drawn from the full list. Potency and affinity values are given separately. Values without a mark were called inactive. No rule for the calls is given here.
experiment: Vero E6 cell cytotoxicity, dose response, cytotoxicity control for non-replicating M. tuberculosis project, secondary assay (AID 492998); conditions: series mostly up to 20 µM; viability: at the top concentration;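 also: 100% = vehicle-treated cells and 0% = background wells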

Compared with `COc1ccc(OC(=O)C(C)N2C(=O)c3ccccc3C2=O)cc1` (configuration not stated), `COc1ccc(C(=O)OCn2nnc3ccccc3c2=O)cc1` is lower in “viability” value: 104% for the first, 93.6% for the second.

Going from `O=C(Cc1ccc(Cl)cc1)OCC(=O)c1ccc[nH]1` to `COc1ccc(C(=O)COC(=O)CCC(=O)c2cccs2)cc1`, the “viability” value falls from 109% to 105%.

First: O=C(COC(=O)CC1CCCC1)Nc1ccc(Cl)cn1
Second: O=C(COC(=O)c1ccc([N+](=O)[O-])s1)Nc1ccc(Cl)cn1
The “viability” value of the first is higher: 108% for the first, 92.2% for the second.

Compared with `NC(=O)COC(=O)c1sc2ccccc2c1Cl`, `O=C(O)COc1ccc2occ(C(=O)c3ccccc3)c2c1` is higher in “viability” value: 90.3% for the first, 96.2% for the second.

Going from `CCOC(=O)c1c(C)n(C)c2ccc(OC(C)C(=O)OC)cc12` (configuration not stated) to `CCOC(=O)c1c(C)[nH]c(C)c1C(=O)COC(=O)c1ccc([N+](=O)[O-])s1`, the “viability” value falls from 98.4% to 79.9%.

Going from `Cc1cc(C(=O)COc2cccc3cccnc23)c(C)n1C` to `O=C(N/N=C/c1cccc2cccnc12)c1ccccc1O`, the “viability” value falls from 87.9% to 78.1%.

First: CCOC(=O)COc1ccc(C2CC(C)=NN2c2ccccc2)cc1 (configuration not stated)
Second: CCOc1ccc(OCC(=O)OCc2cc(=O)n3cc(Br)ccc3n2)cc1
The “viability” value of the first is higher: 102% for the first, 100% for the second.

Going from `Cc1ccccc1Cn1cc(NC(=O)c2noc(C(C)C)c2[N+](=O)[O-])cn1` to `O=[N+]([O-])c1ccc(Nc2ccccc2)c2nonc12`, the “viability” value falls from 112% to 103%.

First: CCOC(=O)CCCNC(=O)COC(=O)c1cc(Br)c(Br)s1
Second: COCCNC(=O)CC(=O)N/N=C/c1cccc(C(=O)OC)c1
The “viability” value of the first is higher: 107% for the first, 97.4% for the second.

Compared with `O=C(N/N=C\c1ccco1)c1cncc(Br)c1`, `O=C(N/N=C\C=C\c1ccco1)c1cncc(Br)c1` is higher in “viability” value: 97.2% for the first, 97.4% for the second.

First: Cc1nnc(C)n1/N=C/c1cc(Br)cc(Br)c1O
Second: NC(=O)N/N=C\c1cc(Br)ccc1O
The “viability” value of the first is higher: 105% for the first, 92.7% for the second.

First: COC(=O)C1=C(C(=O)OC)C(c2cc(Cl)ccc2O)c2sc(=O)[nH]c2S1 (configuration not stated)
Second: Oc1ccc(Cl)cc1CNCc1ccc(F)cc1
The “viability” value of the first is lower: 92.5% for the first, 97.2% for the second.

Compared with `CSCCC(=O)N1CCCC(CNC(=O)c2ccc(-c3ccccc3)cc2)C1` (configuration not stated), `O=C(NCC1CCN(c2ccc(S(=O)(=O)N3CCOCC3)cc2)CC1)c1ccc(Cl)cc1` is lower in “viability” value: 97.5% for the first, 88% for the second.

Going from `CCOc1ccc(-c2ccc(C=O)o2)c([N+](=O)[O-])c1` to `CCCOc1ccc(CCC(=O)N/N=C/c2ccc([N+](=O)[O-])o2)cc1`, the “viability” value falls from 98.1% to 70.6%.

Going from `O=[N+]([O-])c1cncc([N+](=O)[O-])c1Nc1ccccc1Cl` to `O=[N+]([O-])c1ccc(CNc2cccc(Cl)c2)s1`, the “viability” value rises from 88.5% to 96.4%.

Compared with `CCCCc1ccc(NS(=O)(=O)c2c(C)n(C)c(=O)n(C)c2=O)cc1`, `CCCN1C(=O)SC(CC(=O)Nc2ccccc2)C1=O` (configuration not stated) is higher in “viability” value: 89.4% for the first, 99.3% for the second.

First: O=C(N/N=C/c1cccs1)c1cncc(Br)c1
Second: O=C(OCC#CCSc1nnc(-c2ccncc2)o1)c1cccs1
The “viability” value of the first is lower: 101% for the first, 103% for the second.

Compared with `COC(=O)C1CC(=O)N(c2ccc(OCc3ccccc3Cl)cc2)C1` (configuration not stated), `COc1ccc(C2=NOC(COC(=O)c3ccc4ccccc4n3)C2)cc1` (configuration not stated) is lower in “viability” value: 106% for the first, 95.9% for the second.

First: COc1cccc(OCC(=O)NNC(=O)C(=O)Nc2cccc(C)c2)c1
Second: O=C(CNC(=O)c1ccco1)OCc1ccc(C(=O)Oc2ccccc2)cc1
The “viability” value of the first is lower: 90.2% for the first, 95.4% for the second.

Compared with `CC(C)=CCN1CCN(CCC2=C(C)CCCC2(C)C)CC1CCO` (configuration not stated), `O=C(CN1CCN(c2ccccc2O)CC1)Nc1ccc2c(c1)CCC2` is higher in “viability” value: 88.3% for the first, 107% for the second.

First: CN1C(=O)CC(Sc2ccccc2C(=O)O)C1=O (configuration not stated)
Second: CC(C)N=C1SC(CC(=O)Nc2ccccc2)C(=O)N1C(C)C (configuration not stated)
The “viability” value of the first is higher: 105% for the first, 94.4% for the second.

Compared with `Cc1ccc(N/N=C2\CS(=O)(=O)N(C)c3ccsc32)cc1`, `O=S(=O)(Nc1nccs1)c1ccc(NCc2cc(Br)cc(Br)c2O)cc1` is lower in “viability” value: 91.9% for the first, 88.4% for the second.

First: CCCOc1ccc(-c2nc(C#N)c(NCCCn3ccnc3)o2)cc1
Second: N#Cc1ccc(-c2ccc(OCC(=O)Nc3cccnc3)cc2)cc1
The “viability” value of the first is higher: 77.3% for the first, 72.8% for the second.

Going from `COc1ccc(C(=O)OCn2nnc3ccccc3c2=O)cc1[N+](=O)[O-]` to `COc1ccc2c3c(cccc13)OCC2=O`, the “viability” value falls from 107% to 94.7%.

Going from `CC(C)CN(Cc1c(O)ccc2ccccc12)CC(C)C` to `CCC(C)[C@H]1CN=C(N)N1CCc1cccc2ccccc12` (some centres not stated), the “viability” value rises from 98.1% to 104%.

Going from `Cc1cccc(CC(=O)NCC2CCCCC2)c1` to `O=C(NCCC1CCCC1)c1cccs1`, the “viability” value rises from 89.9% to 96.5%.

Going from `COC(=O)COc1ccc(S(=O)(=O)N2CCCCCC2)cc1` to `CCN1CCN(C(=O)CN(Cc2ccccc2)S(C)(=O)=O)CC1`, the “viability” value rises from 80.5% to 103%.

Going from `O=C(c1ccc(Cl)cc1)c1nnc(-c2ccncc2)o1` to `O=C(Nc1nnc(-c2ccco2)o1)c1ccc(Cl)s1`, the “viability” value falls from 92.7% to 72.1%.

Compared with `Cc1cc(C)c(OCC(=O)Nc2nnc(-c3ccco3)o2)c(C)c1`, `O=c1oc2ccccc2c2c1nnn2CCO` is lower in “viability” value: 100% for the first, 94.4% for the second.

First: Clc1ccc(SCCOCCN2CCc3ccccc3C2)cc1
Second: O=C1CC(N2CCN(Cc3ccccc3)CC2)C(=O)N1CCc1ccccc1 (configuration not stated)
The “viability” value of the first is lower: 89.1% for the first, 93.1% for the second.

Compared with `CCC(C)c1ccc(O)c(/C=N/O)c1` (configuration not stated), `COc1ccc(NC(=O)c2ccc(COCC(F)(F)C(F)F)cc2)cc1` is lower in “viability” value: 99.8% for the first, 95.8% for the second.
